Rows were chosen to be rich in hits. Some 2.2% of all compounds tested hit in one or more screens of this group.
FUS yeast rescue = rescues growth of FUS-expressing yeast; Potency, µM (highest dose often 76.6 µM), hits mostly activators; S. cerevisiae FUS-expressing, growth rescue, OD600, 24 h; actives 0.24% (n = 390,000);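 further: plate controls were DMSO vehicle for no effect and reference control for full effect; nearly all actives have a fitted effect of over 55% in size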
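FUS-expressing yeast, raffinose-pregrown, induced in 2% galactose minimal medium at OD 0.005; compounds in a dilution series, 24hr at 30C. Growth restoration read as absorbance at 600 nm. CP55940 positive control, DMSO negative.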
Abeta yeast res = A-beta toxicity reversal in yeast; Potency, µM (titrated, usually from 46.1 µM), usual class: activators; yeast expressing A-beta42, growth rescue, OD600, 48 h; response scale: 0% DMSO, 100% iron-clioquinol control; AID 1347071; actives 0.063% (n = 410,000); further: nearly all actives have a fitted effect of over 55% in size
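Yeast A-beta toxicity model in growth medium with pinned compounds, 48 h at 30 C; growth read as absorbance at 600 nm. Normalized to FeCl3/clioquinol equimolar mix (positive) and DMSO (negative).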
aSyn yeast inh = inhibitors of alpha-synuclein toxicity in yeast | Yeast expressing alpha-synuclein, growth rescue, BacTiter-Glo, 24 h | Potency, µM (series often up to 46.1 µM), for inactives: at the top dose growth rescue (activation), actives largely listed as activators | actives 0.14% (n = 370,000) | AID 652106; further: % of control where 0% means no effect; nearly all actives have a fitted effect of over 65% in size
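Galactose-induced alpha-syn yeast (OD600=0.02, raffinose-pregrown) + pinned cpd, 24 hr, 30 deg C; growth by BacTiter-Glo luminescence. Growth restoration scores as activation.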
TDP43 rescue = rescues yeast growth from TDP-43 toxicity; TDP-43 expressing yeast growth rescue, BacTiter-Glo, 24 h; Potency, µM (series often up to 46.1 µM), for inactives: top-dose growth rescue (activation), most hits filed as activators; actives 1.8% (n = 410,000); further: % of control where 0% means no effect; nearly all actives have a fitted effect of over 50% in size
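Growth rescue of TDP-43-toxic yeast measured as ATP luminescence (BacTiter-Glo). Cells grown to mid-log in raffinose, induced in galactose at OD600=0.02, exposed to compound 24 hr at 30 deg C.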
Mito fusion yeast = blocks mitochondrial division or promotes mitochondrial fusion; S. cerevisiae fusion-defective mutant growth rescue, CellTiterGlo 48 h; Potency, µM (doses to about 46.1 µM), for the others: top-dose growth rescue (activation), most hits filed as activators; actives 0.23% (n = 320,000); AID 485298; further: % of control where 0% means no effect; nearly all actives have a fitted effect of over 45% in size
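Growth-rescue viability read-out: after 48 h at the non-permissive 37C in glycerol/ethanol YPEG, yeast mitochondrial fusion mutants are measured by CellTiterGlo luminescence; compounds (23 nl pinned per well) restoring growth score as division inhibitors or fusion activators.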
Numbers without * were called inactive; i = inactive; ? = inconclusive; · = not tested or not shown. The call rests on the fitted dose curve; in most records, active means well fitted curve in the direction sought with a large enough effect; inconclusive means small, poorly fitted or top-dose-only effect, or another doubt; inactive means no such curve, though single readings can be large; an effect the other way counts as inactive or inconclusive. Potency means the concentration at half of the fitted maximal effect.

SMILES | FUS yeast rescue | Abeta yeast res | aSyn yeast inh | TDP43 rescue | Mito fusion yeast
COc1cccc(CN2C(=O)[C@@H]3Cc4c([nH]c5ccccc45)C(C)(C)N3C2=O)c1 | ? | 10µM* | · | · | ·
CCCOC(=O)c1c(N)sc(C(=O)OCC)c1C | i | i | 4% | 7.9µM* | 22%
Cn1c2ccccc2c2ncn(CCC3=CCCCC3)c(=O)c21 | i | i | -4% | 13µM* | 28%
CCOC(=O)c1c(C)oc2nc(C)nc(NCc3ccc(OC)cc3)c12 | i | i | · | 14% | ·
O=C(Nc1ccc(Cl)cc1)c1cc(Br)ccc1OCC(=O)N1CCOCC1 | · | i | 1% | 15% | 3%
COC(=O)c1ccccc1NC(=S)NC(=O)c1ccc(C)cc1 | · | i | -18% | 20µM* | -7%
COc1cccc(CCNC(=O)CCc2nc(-c3ccccc3F)no2)c1 | i | · | · | · | ·
CCc1nc2ccc(C(=O)Nc3cccc(OC)c3)cn2c1N(C)CCCc1ccccc1 | ? | i | -34% | 35µM* | ·
COc1ccc([C@H]2CC(=O)C=C(c3cc(Cl)ccc3C)C2)cc1 | i | ? | 14% | 20µM* | ?
COc1cc2cc(CNc3ccccc3)c(=O)n(CC(=O)Nc3cc(C)cc(C)c3)c2cc1OC | 25µM* | i | 9% | -3% | ·
Fc1ccc(-c2nc3ccccc3c3nc4ccccc4n23)cc1 | i | i | -13% | 0% | ?
C#CCOCCOCCOCCNc1nc(N2CCN(C(=O)C(Cc3cc4ccccc4[nH]3)n3cc(C(N)C(C)CC)nn3)CC2)nc(N2CCN(C(=O)C(Cc3cc4ccccc4[nH]3)n3cc(C(N)C(C)CC)nn3)CC2)n1 (configuration not stated) | ? | i | -28% | 9% | 2%
O=C1CSC(c2cccc(Cl)c2Cl)N1c1ccccn1 (configuration not stated) | i | i | 19% | 14µM* | 16%
CCc1c(-c2ccccc2)nc2ccccc2c1C(=O)NCCc1ccccc1 | i | i | · | 33% | ·
CN(C)c1ccc(/C=C/c2ncnc3ccccc23)cc1 | · | · | 11% | · | ·
COC(=O)[C@@]12CCCN1[C@H](c1ccc(-c3ccc(Cl)c(Cl)c3)c(OC)c1)[C@H]1C(=O)N(C)C(=O)[C@H]12 | 35µM* | i | -7% | ? | ·
COc1ccc([C@@H]2CC=C(C(=O)O)[C@H](c3ccc(Br)cc3)N2S(=O)(=O)c2ccccc2C)cc1 | ? | i | -63% | 35µM* | ·
COc1ccc(Nc2nc(-c3ccc4c(c3)NC(=O)CO4)cs2)cc1 | i | i | 3% | ? | 1%
COc1cccc(C(=O)NCCSCc2ccccc2Cl)c1 | ? | i | 0% | ? | 4%
NNC(=O)c1cc2cc(Oc3ccccc3)ccc2[nH]1 | i | i | 1% | 10µM* | 7%
COCc1nnc(NC(=O)c2cc(Cl)ccc2OC)s1 | i | i | 0% | 0% | 5%
CCC(C)c1ccc(C(C)NC(=S)NCc2ccc(F)cc2)cc1 (configuration not stated) | i | 3.5µM* | -11% | 2% | -10%
O=S(=O)(Nc1cccc2cccnc12)c1cccs1 | · | · | 22µM* | · | ·
Cc1ccc(CSc2nc3cccnc3n2Cc2ccc(C(=O)NCc3ccco3)cc2)cc1 | i | i | · | 17% | ·
O=C(CCNC(=O)C1CCN(S(=O)(=O)c2ccc(F)cc2)CC1)NCc1cccc(Cl)c1 | i | i | -2% | 8% | -3%
SMILES | FUS yeast rescue | Abeta yeast res | aSyn yeast inh | TDP43 rescue | Mito fusion yeast
C/C(=C\C(=S)Nc1ccccc1)Nc1cccc2ccccc12 | · | i | 0% | 11µM* | 9%
O=[N+]([O-])c1ccccc1/C=N/N1CCN(c2ccncc2S(=O)(=O)N2CCCCC2)CC1 | i | i | 26% | ? | 11µM*
O=C(/C(=C/c1ccc(Cl)cc1)c1nc2ccccc2[nH]1)c1cccs1 | i | i | -23% | 3.2µM* | 0%
O=[N+]([O-])c1ccc(O)c(NC(=S)Nc2ccccc2)c1 | i | i | -10% | 13µM* | -1%
CCC(C)C(N)C(=O)N1CCCC1C(=O)NC(C(=O)O)C(C)CC (configuration not stated) | i | i | 7% | 10% | ·
O=C(Nc1ccc(F)c(Cl)c1)C1CCCCC1 | i | i | -3% | 18µM* | 20%
Cc1ccc(C(=O)NNC(=O)COC(=O)COc2ccccc2C#N)cc1 | i | i | 8% | 13% | -4%
CS(=O)(=O)Nc1cccc(NC(=O)c2cccc3c(-c4ccc(F)c(F)c4)coc23)c1 | 20µM* | i | 0% | 10% | ·
CCCCc1ccc(/C(C)=N/NC(=O)C2CCCC2)cc1 | i | i | -1% | 4% | 0%
Cc1cc(C)n(-c2nc3ccccc3c(=O)n2OCc2ccc(Cl)cc2)n1 | i | i | -3% | 11µM* | 3%
COc1ccc(Cl)cc1Nc1ncnc2c1nc1n2CCCC1 | i | i | · | 23% | ·
COc1ccccc1NC(=O)CCS(=O)(=O)c1cc2c3c(c1)CCN3C(=O)CC2 | i | i | · | 20% | ·
Nc1nnc(SCC(=O)Nc2cccc(F)c2)s1 | i | i | · | 6% | ·
CCOc1ccc(OC(=O)c2cccnc2)cc1 | i | i | 0% | 16µM* | -2%
C[C@@H](NC(=O)[C@H]1O[C@@H](n2cnc3c(N)ncnc32)[C@H](O)[C@@H]1O)c1cccc2ccccc12 | i | i | -2% | 8% | ·
C=CCOc1c(Br)cc(CNc2ccc(NC(=O)C(C)C)c(OC)c2)cc1OCC | 14µM* | i | 10% | 10% | 3%
COc1ccc(-n2cc(-c3ccccc3)[nH]c2=S)c(OC)c1 | i | i | 1% | 5% | -33%
Cc1ccccc1CNC(=O)c1ccc(NC(=O)c2nsc3ccccc23)cc1 | i | i | · | ? | ·
CNC(=O)C(=O)Nc1ccc2c(c1)N(S(=O)(=O)c1cccs1)CCC2 | i | i | 9% | 16µM* | 4%

Screens deposited in PubChem BioAssay by National Center for Advancing Translational Sciences (NCATS).
